Most compounds without a hit are left out; they make up all but 6.2% or so of the library.
Gal4-VP16 FLuc: VP16 counterscreen qHTS for inhibitors of ROR gamma transcriptional activity. Potency, µM (series often up to 53.6 µM), for inactives: at the top dose activity, negative = inhibition, actives largely listed as inhibitors. Drosophila S2 Gal4-VP16 UAS-luciferase, luminescence, 20 h. 3.5% of 310,000 active. AID 2546, 2010;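 further: Gal4-VP16 expression switched on by copper sulfate through the metallothionein promoter; nearly all actives have a fitted effect of over 50% in size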
RORgamma inh: qHTS for inhibitors of ROR gamma transcriptional activity; Nuclear receptor ROR-gamma (Mus musculus), P51450; Drosophila S2 Gal4-RORgamma UAS-luciferase reporter, 20 h; Potency, µM (doses to about 53.6 µM), for inactives: top-dose activity change, negative = inhibition, most hits filed as inhibitors; 5.4% of 310,000 active; further: nearly all actives have a fitted effect of over 60% in size
Target sequence (P51450 whole entry, looked up, the tested form may be a part): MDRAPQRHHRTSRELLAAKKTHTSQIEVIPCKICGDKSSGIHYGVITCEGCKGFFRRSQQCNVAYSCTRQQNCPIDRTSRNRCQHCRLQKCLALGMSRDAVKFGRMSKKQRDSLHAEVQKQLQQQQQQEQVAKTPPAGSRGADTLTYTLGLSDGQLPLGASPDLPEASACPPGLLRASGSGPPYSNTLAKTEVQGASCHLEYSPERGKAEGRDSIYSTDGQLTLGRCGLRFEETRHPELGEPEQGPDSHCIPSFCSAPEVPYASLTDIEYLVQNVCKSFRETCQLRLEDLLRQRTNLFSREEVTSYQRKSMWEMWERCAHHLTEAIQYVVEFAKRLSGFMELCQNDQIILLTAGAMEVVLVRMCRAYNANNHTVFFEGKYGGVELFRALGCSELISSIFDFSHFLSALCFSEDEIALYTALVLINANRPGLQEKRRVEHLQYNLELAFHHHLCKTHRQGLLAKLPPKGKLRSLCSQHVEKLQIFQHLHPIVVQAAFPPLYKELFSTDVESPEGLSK
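In this cell-based reporter format, copper sulfate (700 uM final) drives Gal4–ROR gamma fusion expression from a metallothionein promoter in Drosophila Schneider cells; compounds preincubated 1 hr, reporter read after 20 hr at ambient temperature.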
Luc counter: Counterscreen for Luciferase (Kinase-Glo TM) Inhibition. 0.28% of 200,000 active. Potency, µM (highest dose often 38.3 µM), without a hit: at the top dose activity change, negative = inhibition, hits mostly inhibitors. Kinase-Glo luciferase, ATP luminescence, 8 min. Luciferin 4-monooxygenase (Photuris pensylvanica), Q27757; further: nearly all actives have a fitted effect of over 60% in size
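Compounds were added to a substrate mix at pH 7.2 (50 mM imidazole, 10 uM ATP, within the enzyme's linear range), followed by Kinase-Glo detection reagent; luminescence was measured after 8 minutes at ambient temperature.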
Numbers without * were called inactive; ? = inconclusive; · = no result given; [ ] = another dose, or the depositor's remark. The call rests on the fitted dose curve; in most records, active means well fitted curve in the direction sought with a large enough effect; inconclusive means small, poorly fitted or top-dose-only effect, or another doubt; inactive means no such curve, though single readings can be large; an effect the other way counts as inactive or inconclusive. On the % scale 0 is the no-effect control and ±100 the full control effect; potency means the concentration at half of the fitted maximal effect.

SMILES	Gal4-VP16 FLuc	RORgamma inh	Luc counter
CC(=O)c1ccc(NC(=O)C(C)n2c3ccccc3c3nc(=O)cc(C)n32)cc1 (stereo not drawn)	-7%	16%	·
N#Cc1c(NC(=O)CSc2nc(N)cc(=O)[nH]2)sc2c1CCCCCC2	?	-4%	5%
Cc1noc(C)c1-c1ccc2ncnc(NCC3CCCCN3C)c2c1 (stereo not drawn)	5%	-30%	·
CNC(=O)C1(C(F)(F)F)C/C(=C/CCO)CCCO1 (stereo not drawn)	-4%	1%	·
COc1ccc(C(=O)C(Sc2nnc(C)c(=O)[nH]2)c2ccc(OC)cc2)cc1 (stereo not drawn)	4%	-2%	·
CCOc1ccc(-n2c(=O)c3sccc3n(CC(=O)NCCc3ccc(OC)c(OC)c3)c2=O)cc1	-1%	9%	-2%
CCOc1cccc(NC(=O)c2ccc(S(=O)(=O)N(C)C)cc2)c1	17%	34%	4%
CC(=O)N1CCN(c2ccc(NC(=S)NC(=O)c3ccc(C)c([N+](=O)[O-])c3)cc2)CC1	7.9µM*	?	·
CCn1c(CCC(=O)Nc2nc3c(s2)CCCC3)nc2cc(S(=O)(=O)N(C)C)ccc21	?	0%	0%
CCOc1ccccc1NC(=O)C(OC(=O)c1ccc(O)cc1)c1ccccc1 (stereo not drawn)	?	18µM*	-1%
COc1ccc(CN/C(C)=C(/C#N)C(N)=O)cc1OC	3%	-2%	-2%
CCc1nnc(N/N=C/c2ccc(O)c(OC)c2)n1N	13µM*	16µM*	·
Cc1sc2nc(CN(C(=O)NCc3ccccc3)C3CCCC3)[nH]c(=O)c2c1C	?	4.5µM*	·
COc1ccc(C(=O)Nc2ccc(C(=O)N3CCC(C)CC3)cc2)cc1OC	0%	27%	·
CC(Oc1ccc(Cl)cc1Cl)c1nc(-c2ccc(NC(=O)c3ccncc3)cc2)no1 (stereo not drawn)	13µM*	?	-1%
N#CCCN(Cc1cccnc1)C(=S)NC(=O)c1ccco1	5%	-36%	4%
C[C@H](NC(=O)c1nc[nH]c1C(=O)N[C@@H](CCCCNC(=O)OC(C)(C)C)C(=O)OC(C)(C)C)C(=O)OC(C)(C)C	13µM*	?	·
O=C1CC(Sc2nnc(-c3ccccc3)o2)C(=O)N1c1ccccc1 (stereo not drawn)	4µM*	1.3µM*	-2%
CCC(C)(C)c1ccc(OCCCC[n+]2cccc(C)c2C)c(C(C)(C)CC)c1	11µM*	?	·
COC(=O)CCSCC(=O)Nc1nnc(C)s1	2%	-6%	1%
CCCCNC(=S)N(C)/N=C/c1c(F)c(F)c(F)c(F)c1F	-10%	-1%	-1%
O=C(N/N=C/c1cccs1)c1ccc2ncccc2c1	?	11µM*	-1%
Cc1nnc(SCC(=O)Nc2nc(-c3ccc(F)cc3)cs2)[nH]c1=O	9%	2%	1%
Cc1c(-c2ccccn2)c(=O)[nH]n1-c1ccc(F)cc1	?	6.3µM*	-2%
C(=N\Nc1ccc2ccccc2n1)/c1ccc2c(c1)OCCO2	2µM*	2.5µM*	?
SMILES	Gal4-VP16 FLuc	RORgamma inh	Luc counter
CCOC(=O)c1cnn(-c2cc(C(C)(C)C)nc3c(-c4ccccc4)c(C)nn23)c1N	1%	-22%	-4%
CCC(=O)N1CCc2cc(S(=O)(=O)Nc3ccc4c(c3)OCCO4)ccc21	?	?	-2%
CC(C)(C)c1ccc(-c2nc(O)c(CC(=O)O)s2)cc1	-11%	11%	·
COC(=O)c1ccc(CSc2ncnc3sc(C)c(C)c23)o1	?	18µM*	-2%
CCOC(=O)c1ccc(NC(=S)N(CCCN2CCCC2)Cc2cccs2)cc1	7%	-1%	-2%
COc1cc(CN2CCC(N3CCC(C(=O)N4CCCC4)CC3)CC2)cc2c1OCO2	-1%	13%	·
Cn1c(=O)c(=O)n(C)c2cc(S(=O)(=O)N3CCCC3C(=O)NCc3cccs3)ccc21 (stereo not drawn)	-2%	0%	·
O=C(O)C12CC3(C(=O)O)CC(C(=O)O)(CC(C(=O)O)(C1)C3=O)C2=O	·	·	-4%[7.66 µM]
O=C(Nc1ncc(Cc2ccccc2Cl)s1)C1CCCO1 (stereo not drawn)	?	-70%	1%
CCNC(=S)N1CCN(c2cccc(C(F)(F)F)c2)CC1	-10%	?	2%
Cc1ccc(NC(=O)CCCn2c(=S)[nH]c3ccsc3c2=O)cc1C	?	13µM*	·
Cc1cc(NC(=O)c2ccc(F)cc2)n(CCOC(=O)c2ccc(F)cc2)n1	-16%	?	·
O=C(CCCN1C(=O)/C(=C\c2ccccc2)SC1=S)Nc1ccc(C(=O)O)cc1	-8%	-5%	·
CCC1=NN(C(=O)C(=O)Nc2ccccc2OC)C(O)(C(F)(F)F)C1 (stereo not drawn)	?	13µM*	-1%
O=C(Nc1cccnc1Oc1ccc(Cl)cc1)c1cccc2ccccc12	-1%	25%	·
COCCOn1c(SCCOC)nc2ccccc2c1=O	-1%	1%	·
COc1cccc([C@@H]2Oc3ccc(OC)cc3C[C@H]2OC(=O)Nc2cc(OC)c(OC)c(OC)c2)c1	2%	-3%	3%
CCCCCC(=O)N/N=C/c1ccc([N+](=O)[O-])o1	-27%	-18%	·
C=CCn1c(-c2ccc(Cl)cc2)c[nH]c1=S	2.8µM*	2µM*	-4%
COc1ccc(C(=O)NC(=S)N2CCCCC2)cc1[N+](=O)[O-]	1.3µM*	0.89µM*	1%
O=C(CN1CCCC1)N/N=C/c1ccc(-c2cccc(Cl)c2)o1	-17%	?	-2%
Cc1cccc(C)c1C(OCCN(C)C)C1CCCCC1 (stereo not drawn)	3%	-32%	2%
COc1cc(NC(=O)Nc2cccc(Cl)c2)c(C(=O)O)cc1OC	1%	?	·
CCC(C)/C(C)=N/NC(=O)CNS(=O)(=O)c1ccc([N+](=O)[O-])cc1 (stereo not drawn)	-13%	-6%	·
CN(C)c1ccc(N/C=C/C(=O)c2ccc(F)cc2)cc1	?	10µM*	?
SMILES	Gal4-VP16 FLuc	RORgamma inh	Luc counter
CC(C)NC(=S)NCc1cccnc1	2%	8%	1%
CC1CN=C(N(C(=O)Nc2ccccc2)c2ccc(S(=O)(=O)N3CCOCC3)cc2)S1 (stereo not drawn)	·	?	-1%
Cc1cccc2c1cnn2C(=O)Nc1ccccc1Br	9%	8%	·
O=C(NC(Cc1ccccc1)C(=O)O)C1CCCCC1 (stereo not drawn)	-12%	-4%	-1%
COc1ccc(NC(=O)c2cc3ccc(O)cc3o/c2=N\O)cc1	0.1µM*	0.063µM*	·
Cc1cc(S(=O)(=O)N2CCN=C2c2ccccc2)c(C)cc1Cl	-8%	1.3µM*	1%
Cc1ccc(-c2nc(=S)c3c(n2Cc2ccco2)CCCC3)cc1	-10%	-29%	-1%
COc1ccc(OC(C)C(=O)Nc2ccccc2C(F)(F)F)cc1 (stereo not drawn)	-3%	17%	-1%
CCOc1ccc(C(F)(F)F)cc1NC(=O)c1ccc(OC)c([N+](=O)[O-])c1	-24%	-12%	0%
Cc1c(C(=O)N/N=C/c2c(O)ccc3ccccc23)nnn1-c1nonc1N	7.1µM*	4.5µM*	·
CNC(=O)C1=C(C)NC(=S)NC1c1cccs1 (stereo not drawn)	-5%	-7%	-2%
CCc1ccc(CN(C)C(=O)CCc2nnc(Cc3cccc(C)c3)o2)nc1	3%	18%	0%

Bioassay records deposited in PubChem by National Center for Advancing Translational Sciences (NCATS).
